Shown are actives, neighbours in structure and some others; about 19% of the full set was active somewhere.
TDP1 cell CPT: qHTS for Inhibitors of human tyrosyl-DNA phosphodiesterase 1 (TDP1): qHTS in cells in presence of CPT. Potency, µM (doses to about 46.2 µM), inactives show at the top dose activity change, negative = growth inhibition, usual class: inhibitors. AID 686979, 2013. chicken DT40 Tdp1-/-;hTDP1 cells + 20 nM CPT, ATP luminescence, 48 h. 12% of 420,000 active; further: nearly all actives have a fitted effect of over 55% in size
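Cell growth measured by CellTiter-Glo luminescence after a minimum 48 h, 37 C compound exposure with 20 nM CPT in Tdp1-knockout DT40 cells stably expressing hTDP1, seeded 400/well; qHTS titration format.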
HT1080 IDH1KD tx: qHTS for induction of synthetic lethality in tumor cells producing 2HG: qHTS for the HT-1080-IDH1KD cell line; HT-1080 IDH1 knockdown viability, ATP luminescence, 48 h; Potency, µM (doses to about 46.1 µM), without a hit: at the highest dose activity, negative = toxicity, most hits filed as cytotoxic; 2% of 360,000 active;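 further: 0% = DMSO wells and -100% = cell-free medium wells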
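Knockdown cells (IDH1KD HT-1080) received compounds 2 h after plating at 750 cells/well and were kept 48 h at 37 °C in 5% FBS RPMI. A CellTiter-Glo luminescence read gave % activity for curve fitting.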
KB-3-1 tox: qHTS assay for MDR1-selective chemotherapeutics: Primary screen using the parental adenocarcinoma cell KB-3-1; KB-3-1 viability, CellTiter-Glo ATP luminescence, 72 h; Potency, µM (top dose mostly 46.1 µM), most hits filed as cytotoxic; 1.4% of 400,000 active; AID 1347075, 2019; further: nearly all actives have a fitted effect of over 60% in size
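Luminescent ATP read-out (CellTiter-Glo) measures survival of drug-naive KB-3-1 cells after 72 h compound exposure at 37 °C. Titration series was screened from lowest to highest concentration, with DMSO vehicle plates as background controls.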
KB-V1 MDR tox: qHTS assay for MDR1-selective chemotherapeutics: Primary screen using the drug-selected MDR subline cells KB-V1. 3.4% of 400,000 active. KB-V1 MDR cells viability, CellTiter-Glo, 72 h. Potency, µM (doses to about 46.1 µM), hits mostly cytotoxic; further: nearly all actives have a fitted effect of over 60% in size
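Following 72 h at 37 degrees C with compound, KB-V1 cell viability was read by CellTiter-Glo luminescence, medium being phenol-red-free DMEM plus 10% FBS; concentration-response parameters came from normalized, curve-fitted qHTS data.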
TDP1 cell noCPT: qHTS for Inhibitors of human tyrosyl-DNA phosphodiesterase 1 (TDP1): qHTS in cells in absence of CPT | 15% of 420,000 active | Potency, µM (titrated, usually from 46.2 µM), for the others: at the top dose activity change, negative = growth inhibition, hits mostly inhibitors | DT40 Tdp1-/- hTDP1 cells, no CPT, ATP luminescence, 48 h | AID 686978, 2013; further: nearly all actives have a fitted effect of over 55% in size
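A cellular qHTS used chicken DT40 cells lacking endogenous Tdp1 but carrying stably transfected human TDP1. Compounds were applied without camptothecin, and cell growth kinetics were judged by ATP-dependent luminescence after ≥48 hr.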
HT1080-NT tox: qHTS for induction of synthetic lethality in tumor cells producing 2HG: qHTS for the HT-1080-NT fibrosarcoma cell line. HT-1080-NT fibrosarcoma viability, CellTiter-Glo ATP luminescence, 48 h. Potency, µM (titrated, usually from 46.1 µM), for inactives: at the top dose activity, negative = less viability, usual class: cytotoxic. 1.6% of 360,000 active;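 further: NT is the 2HG producing partner of a matched IDH1 knockdown line; 0% = DMSO-treated cells and -100% = media-only wells without cells; nearly all actives have a fitted effect of over 55% in size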
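HT-1080-NT fibrosarcoma cells (2HG-overproducing), 750 cells/well in RPMI with 5% FBS, dosed after 2 h and incubated 48 h at 37C. CellTiter-Glo luminescence normalized to DMSO and no-cell wells; concentration-response curves fitted and classed.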
* hit, by the source's call; i = inactive; ? = inconclusive; . = no result given; [ ] = dose if it differs, or a comment. The call rests on the fitted dose curve; in most records, active means well fitted curve in the direction sought with a large enough effect; inconclusive means small, poorly fitted or top-dose-only effect, or another doubt; inactive means no such curve, though single readings can be large; an effect the other way counts as inactive or inconclusive. Unless noted, on the % scale 0 is the no-effect control and ±100 the full control effect; potency means the concentration at half of the fitted maximal effect.

SMILES	TDP1 cell CPT	HT1080 IDH1KD tx	KB-3-1 tox	KB-V1 MDR tox	TDP1 cell noCPT	HT1080-NT tox
Cn1cnc(S(=O)(=O)N2CCC(C(=O)NCc3ccc(Cl)cc3)CC2)c1	1%	.	.	.	?	.
COc1ccc(Nc2cnn(-c3nc4ccccc4s3)c(=O)c2Cl)cc1	2.1µM*	?	?	21µM*	4.1µM*	?
CN(CC(=O)O)c1ccc(C(F)(F)F)cc1[N+](=O)[O-]	12%	?	i	i	-1%	0%
CCN(C[C@H]1N[C@@](Cc2ccccc2)(C(=O)OC)[C@H]2C(=O)N(Cc3ccccc3)C(=O)[C@@H]12)S(=O)(=O)c1ccc(F)cc1	18µM*	5%	i	i	?	9%
COc1ccc(C(=O)Nc2ccccc2C(N)=O)cc1	?	-16%	?	i	-25%	-3%
O=C(NCc1cccnc1)c1nn(-c2ccc(Cl)cc2)nc1CO	-17%	.	.	.	?	.
COc1cccc(-c2cc(C(=O)Nc3cccnc3)c3ccccc3n2)c1	?	-4%	i	?	?	-3%
COc1cccc(-c2ccc3ncnc(NC4CC4)c3c2)c1	16µM*	.	.	.	12µM*	.
CN(C)c1nc(NCc2ccccc2)nc(SCC(=O)Nc2ccc(Cl)c(Cl)c2)n1	21µM*	?	i	7.3µM*	?	?
CCOC(=O)c1nnc2c(-c3ccc(Cl)cc3)c(C)nn2c1N	16%	.	i	i	-7%	.
OCCN1CCN(Cc2ccc3c(c2)CN(Cc2cccn2-c2ccccn2)CCO3)CC1	-5%	.	.	.	-20%	.
CCOC(=O)c1nn(-c2ccccc2)c2nc(-c3ccc(OC)cc3)c(C#N)c(=O)n12	-24%	0%	?	23µM*	-18%	7%
COC(=O)[C@@]12C[C@@H](CC(=O)NCC34CC5CC(CC(C5)C3)C4)C(=O)N(Cc3ccco3)C1=CCC(C)(C)C2	16µM*	?	?	15µM*	15µM*	21µM*
CNc1ncc(-c2nnnn2-c2ccccc2)c(-c2ccccc2)n1	?	-18%	i	21µM*	?	-2%
COc1ccc(NC(=O)CSc2nnc(NC(=O)NC3CCCCC3)s2)cc1OC	?	.	i	i	?	.
Cc1cc2c3c(c1)C(C)(c1ccccc1)CC(C)(C)N3C(=O)C21C(C#N)=C(N)OC2=C1C(=O)CC(C)(C)C2 (configuration not stated)	21µM*	18µM*	?	21µM*	23µM*	-1%[9.24 µM]
Cc1cc2nc3c(=O)n(CCc4ccccc4)c(=O)[nH]c3nc2cc1N	-22%	25%	i	i	21µM*	-4%
O=C(NCc1ccc(Cl)cc1)C1CCN(c2ncnc3c2nc2n3CCCCC2)CC1	1%	.	.	.	-2%	.
Cc1cc(=O)n2nc(N3CCC(C(=O)Nc4ccc(C(C)C)cc4)CC3)sc2n1	?	.	?	i	?	.
CCc1ccc(NC(=O)CSCc2nc(N)nc(Nc3ccccc3CC)n2)cc1	15µM*	-7%	i	i	?	-2%
CCOc1ccccc1Nc1cc(C)nc2ccccc12	18µM*	-15%	i	?	?	-5%
CC(=NNC(=O)CSCC(=O)NN=C(C)c1ccccc1)c1ccccc1	-4%	-2%	i	i	-17%	0%
ClCC(CNCc1ccccc1)c1ccccc1 (configuration not stated)	9%	1%	i	i	-13%	0%
CC(=O)c1ccc(S(=O)(=O)N(CC(=O)NC2CC2)Cc2ccc(F)cc2)cc1	-5%	-1%	i	i	-3%	2%
N#Cc1ccccc1OCC(=O)Nc1cccc(S(=O)(=O)N2CCCC2)c1	16µM*	6%	i	i	?	-4%
SMILES	TDP1 cell CPT	HT1080 IDH1KD tx	KB-3-1 tox	KB-V1 MDR tox	TDP1 cell noCPT	HT1080-NT tox
CC1=C(C(=O)N(C)C)CC(CC(=O)NCc2cccs2)C(=O)N1CCC1=CCCCC1 (configuration not stated)	-8%	-1%	i	i	?	-5%
Cc1cccc(Cn2c(CNS(=O)(=O)c3ccc(C(C)C)cc3)nc3cccnc32)c1	?	.	.	.	15µM*	.
COc1ccc(S(=O)(=O)Nc2ccc3c(c2)CC(=O)N([C@@H](C)CO)C[C@@H](C)[C@@H](CN(C)Cc2ccccc2)O3)cc1	18µM*	-9%	i	i	16µM*	-12%
COc1ccc(-c2cccc3c2NC(=O)C3=O)cc1OC	18µM*	6%	?	i	15µM*	8%
CN(CCCNC(=O)C1CCC(=O)N1Cc1ccccc1Cl)c1ccccc1 (configuration not stated)	-21%	-16%	i	23µM*	?	-2%
CN(Cc1ccccc1)C(=O)c1cccc(NC(=O)Cc2ccc(NC(=O)C3CCN(C(=O)C4CCCCC4)CC3)cc2)c1	-26%	?	i	i	-21%	-11%
Cc1cccc(C(=O)NCC(=O)OCc2cc(=O)n3nc(CC(C)C)sc3n2)c1	-15%	.	i	i	-13%	.
COc1ccc(CNC(=O)O[C@]23C[C@H]4C(=O)N(c5ccccc5)C(=O)[C@H]4C[C@@]2(O)CN(S(=O)(=O)c2ccc(C)cc2)C3)cc1OC	-5%	4%	i	i	-9%	5%
COc1ccc(NC(=O)CCCN2C(=O)/C(=C\c3ccco3)SC2=S)cc1	?	?	i	?	16µM*	-26%
CC(C)c1ccc(OCC(=O)NCCS(=O)(=O)N2CCN(c3ccc(F)cc3)CC2)cc1	-2%	.	.	.	-18%	.
Cc1cc(C)c2c(C)c(C(=O)N3CCC(c4nc5ccccc5s4)CC3)oc2c1	?	.	i	i	?	.
COc1ccc(C(c2c(NC(=O)c3ccccc3)sc(C)c2C)N2CCN(CCO)CC2)cc1 (configuration not stated)	-6%	20%	i	i	-1%	15%
O=C(COc1ccc(Cl)cc1)OCc1cc(=O)n2nc(-c3cccs3)sc2n1	-11%	.	i	i	-17%	.
